# An excerpt weighted towards active compounds, which were near 2.8% of everything screened.
# TRPM1 prom inh – inhibitors of MITF-dependent TRPM1 promoter reporter, primary screen, cell-based, SK-MEL-5, single point, luciferase; SK-MEL-5 TRPM1 promoter luciferase, 24 h; inhibition, % at 12.5 µM; 330,000 compounds, 0.83% hits;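 active = mean inhibition across replicates of 60% or more, whatever share of single replicates reaches that level; inconclusive = some that reach 60%, reason not given; inactive = mean inhibition across replicates below 60%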
# LMP1 NFkB inh – EBV LMP1-driven NF-kappaB luciferase reporter inhibitors, primary screen, cell-based, luminescence, single point; LMP1-induced NF-kappaB luciferase reporter cells; inhibition, % at 12.5 µM; 350,000 compounds, 0.69% hits; in the data active = inhibition above about 41%; inconclusive = no clear call, values can overlap the other calls;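 note: 0% = neutral control wells and 100% = reference inhibitor control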
# PAX8 inh HTS – inhibitors of PAX8-driven TPO luciferase reporter, primary screen, RMG-I cells, single concentration; SteadyGlo, 24 h; inhibition, % at 12.6 µM; 360,000 compounds, 1.2% hits; AID 652154, 2013;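 active = mean replicate inhibition at least 60% with every replicate also reaching 60%; inconclusive = only one of the two criteria is met; inactive = mean below 60% and not all replicates reaching 60%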;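 note: luciferase light reporting Pax8 driven TPO promoter activity; plate controls were median of neutral control wells for no effect and mitoxantrone controls for full effect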
# Shn3 inh set2 – reduction of Shn3 3'UTR firefly luciferase signal, primary screen, Schnurri-3 inhibitor project, cell-based, Clone20 osteoblasts, set 2. Clone20 osteoblast Shn3 3'UTR firefly luciferase, 24 h. inhibition, % at 12.5 µM. 360,000 compounds, 0.52% hits;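 active = mean inhibition of at least 75% with every replicate also reaching 75%; inconclusive = mean inhibition at least 75% but some replicate below; inactive = mean inhibition below 75%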;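 note: 0% = median of neutral control wells and 100% = pilot-screen positive control compound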
# Peg3 prom inh – Peg3 promoter-driven luciferase inhibitors, primary screen, cell-based, HeLa, luciferase luminescence | HeLa PEG-Prom luciferase reporter, overnight | inhibition, % at 20 µM | 360,000 compounds, 1.7% hits;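 active = inhibition of at least 50% at 20 µM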
# HIF-2a block – HIF-2a reporter inhibitors, primary screen, luminescence, 786-0 RCC cells; AID 624352, 2012; inhibition, % at 18.8 µM; 786-0 RCC cells HIF-2a reporter, luciferase luminescence, overnight; 360,000 compounds, 0.72% hits;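 active = inhibition of the luminescence signal of 40% or more relative to plate controls, in a single-dose primary screen at 18.75 µM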
# * hit, by the source's call; ? = inconclusive; . = no result shown; ! = not confirmed by another sample.
SMILES,TRPM1 prom inh,LMP1 NFkB inh,PAX8 inh HTS,Shn3 inh set2,Peg3 prom inh,HIF-2a block
NC(c1ccccc1)c1csc(NC(=O)Nc2ccccc2Oc2ccccc2)n1 (stereo not given),.,.,-5,-9,82*,-16
Cc1noc(C)c1NC(=O)N(C)C[C@H]1Oc2ccc(NC(=O)NC(C)C)cc2C(=O)N([C@@H](C)CO)C[C@H]1C,.,.,-27,.,.,.
CN(C)CCOc1nc(-c2ccccc2)nc2c1oc1ccccc12,20,-21,.,-10,100*,2
COc1ccc(NC(=O)N[C@@H]2CC[C@@H](CC(=O)NC3CCC3)O[C@H]2CO)cc1,.,.,-6,.,.,.
Cc1csc(N2CCCC2c2nc3cc(Cl)c(N4CCCCC4)cc3n2CCCO)n1 (stereo not given),4,-1,8,-10,-2,3
Cc1ccc(S(=O)(=O)Nc2ccc3c(c2)C(=O)N([C@H](C)CO)C[C@H](C)[C@@H](CN(C)Cc2ccc(C(F)(F)F)cc2)OCCCC[C@H](C)O3)cc1,.,.,97*,.,.,.
COCC#Cc1cnc2c(c1)C(=O)N([C@@H](C)CO)C[C@@H](C)[C@@H](CN(C)S(C)(=O)=O)O2,.,.,5,.,.,.
Cc1nnc(N/N=C/c2ccccc2O)n1N,-6,8,50,-8,-1,-7
CN(Cc1c(C(=O)N/N=C/c2ccccc2O)nnn1-c1nonc1N)C1CCCCC1,.,27,70*,83,59*,8
COCCN=C1NN=C(c2cc(C)n(CC3CCCO3)c2C)CS1 (stereo not given),17,3,3,1,7,3
COc1cc(N2CCCC2)c(OC)cc1/C=C(/C#N)c1ccc(Br)cc1,-12,3,.,-12,53*,1
CC1(C)CC(=O)C2=C(C1)N=C1c3ccccc3C(=O)C1C2c1ccc(Cl)cc1 (stereo not given),20,7,.,28,58*,47*
O=C(Nc1ccc(Cl)c(Cl)c1)Nc1ccc(N2CCCC2)c(S(=O)(=O)Nc2ccccc2Cl)c1,73*,39,32,98*,58*,-21
CC(C)CC1C(=O)N(Cc2cn(CC3CCCCC3)nn2)CCS(=O)(=O)N1Cc1ccc(-c2ccc(Cl)c(Cl)c2)cc1 (stereo not given),.,6,-3,11,22,14
CCC1(OC(=O)CN(C)C)C(=O)OCc2c1cc1n(c2=O)Cc2cc3c(N)cccc3nc2-1 (stereo not given),67*,76*,.,-6,39,13
CC(=O)Oc1ccc(N2C(=O)C3C4C=CC(CO)(O4)C3C2=O)cc1 (stereo not given),12,-4,.,0,26,-1
CCOC(=O)c1sc2ccccc2c1OC(=O)c1ccccc1OC,4,6,60*,7,27,-32
COc1cccc(-c2ccc([C@H]3[C@@H](CO)N(C(=O)c4ccccn4)[C@H]3C#N)cc2)c1,.,.,83*,.,.,.
O=C(NC1CCCCC1)C(c1cccs1)N(C(=O)Cc1c[nH]c2ccccc12)c1ccc(F)cc1 (stereo not given),18,-12,97*,7,85*,6
CN(CCOc1ccc(Cl)cc1)C(=O)c1cccc(S(=O)(=O)N2CCN(Cc3ccccc3)CC2)c1,.,18,34,91*,22,4
C[C@@H]1CCCCO[C@@H](CN(C)C(=O)Nc2cccc3ccccc23)[C@H](C)CN([C@H](C)CO)C(=O)c2cc(NS(=O)(=O)c3ccc(Cl)cc3)ccc2O1,.,.,94*,.,.,.
Cc1noc(C)c1S(=O)(=O)Nc1ccc2c(c1)C(=O)N([C@@H](C)CO)C[C@H](C)[C@H](CN(C)Cc1ccccc1)OCCCC[C@H](C)O2,.,.,1,.,.,.
O=C(Nc1cc(F)ccc1F)N[C@H]1CC[C@@H](CC(=O)N2CCc3ccccc3C2)O[C@@H]1CO,.,.,1,.,.,.
COc1ccccc1NC(=O)c1sc2ncn(Cc3ccc(C)cc3)c(=O)c2c1C,-3,-6,.,-8,52*,-19
COc1ccc(OC)c(S(=O)(=O)NC(C)CCc2ccccc2)c1 (stereo not given),5,51*,8,-33,24,13
SMILES,TRPM1 prom inh,LMP1 NFkB inh,PAX8 inh HTS,Shn3 inh set2,Peg3 prom inh,HIF-2a block
O=C1N(c2ccccc2C(F)(F)F)O[C@]1(c1ccccc1)C1CCCCC1,8,9,54,-1,65*,22
Cc1csc(=Nc2c(C)n(C)n(-c3ccccc3)c2=O)n1Cc1ccccc1,3,-6,8,7,3,11
O=C(NN=Cc1ccc(Cl)cc1Cl)c1ccccc1,.,-41,-169,-105,-350,-230
CCCCC(CC)CN1CN(CC(CC)CCCC)CC(C)(N)C1 (stereo not given),22,-3,-15,-10,103*,-4
COc1ccccc1-c1ccccc1C1=CC(=O)CC(C)(C)C1=O,.,61*,11,11,15,-1
CNC[C@H]1Oc2ccc(NC(=O)Nc3cccc4ccccc34)cc2CC(=O)N([C@@H](C)CO)C[C@H]1C,.,.,-10,.,.,.
C[C@@H]1CN([C@@H](C)CO)C(=O)c2cc(NC(=O)c3ccncc3)ccc2O[C@@H](C)CCCCO[C@@H]1CN(C)Cc1ccccc1,.,.,-3,.,.,.
O=C(O)c1ccccc1C(=O)N1CCN(Cc2ccc3c(c2)OCO3)CC1,-26,.,-7,-12,3,3
Cc1ccc(NC(=O)c2cc(C)n(-c3ccccc3)c2C)cc1,50,31,19,51,50,54*
Cc1ccc(C)c2nc3sc(C(=O)N4CCOCC4)c(N)c3cc12,-43,-26,-134,-14,-223,-251
COc1ccc(-c2c[n+]3c4n2CCCCC4=C(c2ccc(Br)cc2)C3)cc1,76*,4,.,24,46,-15
CCOc1ccc(C(=O)Nc2ccccc2-c2ccccc2)cc1Cl,-9,3,.,22,-21,-23
O=C(Nc1ccccc1)N1CCCCN2[C@H](CO)[C@H](c3ccc(C#Cc4cccnc4)cc3)[C@@H]2C1,.,.,-23,.,.,.
CN(Cc1c(C(=O)N/N=C/c2cccc(O)c2)nnn1-c1nonc1N)C1CCCCC1,8,1,4,-1,17,7
Cc1ccc(-c2c[n+](CC(=O)N3c4ccccc4Sc4ccccc43)c3n2CCC3)cc1,18,4,91*,-9,-16,-3
CCOc1ccc(Nc2nc(N)c3ccccc3n2)cc1,36,53*,42,-6,58*,47*
O=S(=O)(c1cc(Cl)ccc1Cl)N1CCc2ccccc21,-7,11,4,16,27,27
CNC(=O)NC(=O)C(C)OC(=O)CCCc1nc2ccccc2s1 (stereo not given),3,0,5,8,4,7
CCCNC(=O)Nc1ccc2c(c1)C(=O)N(C)C[C@H](OC)[C@H](C)CN(C(=O)C1CCOCC1)[C@@H](C)CO2,.,.,-16,.,.,.
NC(N)=N/N=C(\N=Nc1ccccc1)c1ccc(Cl)cc1,40,-6,-33,5,90*,-109
c1ccc(-c2cc(-c3nc(-c4ccccn4)no3)c3ccccc3n2)cc1,-10,12,.,28,8,-17
CN(C)C(=O)[C@H]1[C@H](CO)[C@H]2Cn3c(cccc3=O)[C@H]2N1CC1CCCC1,.,.,-9,.,.,.
